RGS12 GoLoco inh = inhibitors of human Gai1-RGS12 GoLoco interaction (red fluorophore); P63096; Gai1:RGS12 GoLoco peptide FP, rhodamine, 10 min; Potency, µM (doses to about 61.6 µM), actives largely listed as inhibitors; 0.44% of 230,000 active; AID 880; active = well fitted inhibition curve with a large enough effect, not every such curve was filed as active; inactive = no such curve, though single readings can be large or run the other way; also: nearly all actives have a fitted effect of over 30% in size
Target sequence (P63096 whole entry, looked up): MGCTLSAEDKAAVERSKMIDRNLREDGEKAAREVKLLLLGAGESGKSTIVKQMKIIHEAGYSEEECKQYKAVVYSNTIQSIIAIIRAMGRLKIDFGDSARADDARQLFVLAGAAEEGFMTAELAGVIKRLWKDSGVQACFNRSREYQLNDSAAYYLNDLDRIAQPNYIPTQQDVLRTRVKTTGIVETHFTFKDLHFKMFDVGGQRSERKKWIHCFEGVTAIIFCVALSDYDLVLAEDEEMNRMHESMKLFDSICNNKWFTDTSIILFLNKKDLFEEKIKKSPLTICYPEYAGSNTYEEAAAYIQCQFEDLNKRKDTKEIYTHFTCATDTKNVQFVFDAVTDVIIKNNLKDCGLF
TRb-SRC2 inh = TRbeta-SRC2 interaction inhibition. P10828. TRbeta-SRC2 peptide binding, fluorescence polarization; receptor liganded with 1 µM T3. Potency, µM (series often up to 106 µM), usual class: inhibitors. 0.065% of 280,000 active. AID 1469; also: nearly all actives have a fitted effect of over 50% in size
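Binding of a 20-amino-acid Texas Red SRC2 peptide (20 nM) to TRb ligand-binding domain (0.6 uM) with agonist T3 at 1 uM was followed by fluorescence polarization after a 5 hr room-temperature incubation.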
Tau fibril ThT = tau fibrillization inhibition (ThT binding). recombinant tau K18 P301L, heparin-induced fibrillization, ThT fluorescence. Potency, µM (top dose mostly 57.4 µM), actives largely listed as inhibitors. 2.1% of 270,000 active. AID 1460; also: nearly all actives have a fitted effect of over 55% in size
Target sequence (P10636 561-689 P618L limits assumed): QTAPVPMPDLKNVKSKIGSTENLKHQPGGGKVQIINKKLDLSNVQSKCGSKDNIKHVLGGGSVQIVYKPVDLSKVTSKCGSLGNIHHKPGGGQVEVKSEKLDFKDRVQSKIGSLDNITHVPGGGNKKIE
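Recombinant human tau K18 fragment […] carrying P301L, 15 uM unlabeled plus 0.24 uM Alexa 594-labeled, was fibrillized with 20 uM heparin in 100 mM sodium acetate pH 7 for 6 hr at 37 C; 30 uM ThT fluorescence read after 1 hr.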
Tau FP inhib = blocks human tau fibril formation measured by polarization | P10636 | K18 P301L tau heparin fibrillization, Alexa594 FP, 6 h | Potency, µM (top dose mostly 57.7 µM), hits mostly inhibitors | 0.39% of 280,000 active; also: nearly all actives have a fitted effect of over 55% in size
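Read-out: fluorescence polarization of Alexa 594-labeled tau (0.24 uM), 555 nm excitation, 632 nm emission. Mixtures held 15 uM unlabeled K18 P301L, compound and 20 uM heparin, pH 7 acetate buffer, incubated 6 hr at 37 C.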
Tau fluor counter = counter-screen for tau fibril formation inhibitors | tau K18 P301L (four-repeat tau fragment) Alexa594 fluorescence, heparin fibrillization | Potency, µM (titrated, usually from 57.7 µM) | 0.93% of 280,000 active | AID 1463; also: nearly all actives have a fitted effect of over 55% in size
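Human K18 P301L tau (15 uM unlabeled plus 0.24 uM Alexa 594-labeled, final) in 100 mM sodium acetate pH 7 was mixed with compound and 20 uM heparin and incubated 6 hr at 37 C.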
TexasRed fluor = alters Texas Red total fluorescence, flagging assay interference | TRb/SRC2 Texas Red total fluorescence interference | Potency, µM (highest dose often 106 µM) | 0.29% of 280,000 active; active = well fitted curve in either direction with a large enough effect; inconclusive = small, poorly fitted or top-dose-only effect
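Human TRβ ligand-binding domain (0.6 uM) and Texas Red SRC2 peptide (20 nM) in Tris buffer with 1 uM T3 and 5% DMSO were incubated with pinned compound for 5 hr at ambient temperature. Total fluorescence was computed as S + 2P (555/632 nm).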
Hits are given with their value; i = inactive; ? = inconclusive; nt = no result shown; [ ] = remark or other dose. An excerpt weighted towards active compounds, which were near 3.2% of everything screened. Unless noted, calls follow the shape of the dose curve; as a rule, active = well fitted curve in the direction sought with a large enough effect; inconclusive = small, poorly fitted or top-dose-only effect, or another doubt; inactive = no such curve, though single readings can be large; an effect the other way counts as inactive or inconclusive.

SMILES	RGS12 GoLoco inh	TRb-SRC2 inh	Tau fibril ThT	Tau FP inhib	Tau fluor counter	TexasRed fluor
CCOC(=O)c1c(CSc2ccc(C)cc2)oc2ccc(O)cc12	i	i	?	32µM	?	i
Cc1cc(Nc2cccc(C(F)(F)F)c2)nc2ccc(NC(=O)Cc3ccc(Cl)cc3)cc12	nt	i	?	?	7.94µM[quencher]	i
CC1=C/C(=C(/c2ccc(O)c(C)c2)c2ccccc2C(=O)O)C=CC1=O	i[14.2 µM]	nt	nt	nt	nt	nt
CCOC(=O)c1ccc(NC(=O)Nc2ccc3c4c(cccc24)C(=O)N3CC)cc1	i	i	?	i	3.2µM[quencher]	i
O=C1N=c2ccccc2=C1c1sc(NS(=O)(=O)Cc2ccccc2)nc1O	i	i	7.94µM	i	i	i
COC(=O)C1=C(C)NC(C)=C(C(=O)OCCNCc2ccccc2)C1c1cccc([N+](=O)[O-])c1 (stereo unspecified)	i	i	?	i	?	i
CCn1c(C)c(C(C)=O)c(N2CCN(C(c3ccccc3)c3ccccc3)CC2)nc1=S	i	i	i	i	i	i
COc1ccc(CNc2ncnc3c2nc2n3CCCC2)cc1	nt	i	i	i	i	18µM[quencher]
CC(=O)c1cccc(Nc2nc(-c3cccc(C)c3)nc3ccccc23)c1	nt	i	i	7.1µM	2.8µM[quencher]	i
CCOC(=O)c1ccc(NC(=O)c2nc[nH]c2C(=O)N[C@@H](CC(C)C)C(=O)OCc2ccccc2)cc1	i	i	?	8.9µM	i	i
O=c1cc(-c2ccccc2O)oc2c(O)c(O)ccc12	i	i	11µM	13µM	?	i
c1ccc(OCc2nc3ccccc3s2)cc1	i	i	i	i	i	i
CCCSc1nnc(NC(=O)c2sc3nc(-c4cccs4)ccc3c2N)s1	i	i	7.9µM	i	?	i
Cc1cc(N)ccc1-n1c(C)ccc1C	i	7.9µM	14µM	?	i	13µM[fluorescent]
C[N+]1(NCC[N@@+]2(C)CCc3ccccc3C2)CCCCC1	i[14.2 µM]	nt	nt	nt	nt	nt
CCOc1ccc(-c2nc(SCC(=O)NC3CCCC3)c(-c3ccccc3)[nH]2)cc1OC	nt	i	?	?	13µM[quencher]	i
O=C1N=c2ccccc2=C1c1sc(NS(=O)(=O)c2ccccc2)nc1O	i	i	7.08µM	i	?	i
COC(=O)c1c(-c2cccs2)csc1NC(=O)c1cccc(Cl)c1	nt	?	?	?	i	1122µM[quencher]
COc1cc(OC)cc(C(=O)NCCSc2c[nH]c3ccccc23)c1	i	i	nt	i	?	i
C=CCC1(O)C=CCC2C3C4C(OC(C)(C)C)C2C1C34 (stereo unspecified)	nt	i[11.2 µM]	i[11.5 µM]	i[11.6 µM]	i[11.6 µM]	i[11.2 µM]
O=C(Cc1cc(=O)[nH][nH]1)N/N=C/C=C/c1ccccc1	i	i	12.6µM	?	i	i
COC(=O)C1=C(C)NC(=O)/C1=C\c1cc(C)n(-c2cc(C)cc(C)c2)c1C	i	i	20µM	i	?	i
CCc1ccc2[nH]c(=O)c(C(c3nnnn3CC3CCCO3)N3CCCc4ccccc43)cc2c1 (stereo unspecified)	i	i	11µM	?	i	i
COc1ccc(NC(=O)Cn2nnc(-c3ccccc3NS(=O)(=O)c3ccccc3)n2)cc1	i	i	i	16µM	?	i
O=C(NCCSc1c(-c2ccc(Br)cc2)[nH]c2ccccc12)c1ccc(S(=O)(=O)N2CCOCC2)cc1	nt	i	i	i	4.5µM[quencher]	i
SMILES	RGS12 GoLoco inh	TRb-SRC2 inh	Tau fibril ThT	Tau FP inhib	Tau fluor counter	TexasRed fluor
CCOC(=O)C1=C(CSc2nc(CC)c(C)cc2C#N)OC(N)=C(C#N)C1c1ccc(OC)cc1 (stereo unspecified)	i	i	i	i	i	i
COc1ccc(S(=O)(=O)Nc2ccccc2-c2nnn(CC(=O)Nc3ccccc3OC)n2)cc1	i	i	i	?	?	i
CC[C@H](C)[C@H](NC(=O)[C@@H](NC(=O)[C@@H](NC(=O)[C@H](CCC(=O)O)NC(=O)[C@H](CCC(=O)O)NC(=O)[C@H](CCC(=O)O)NC(=O)[C@H](C)NC(=O)[C@@H](N)CC(C)C)C(C)C)C(C)C)C(=O)N[C@@H](CCCNC(=N)N)C(=O)N[C@@H](CO)C(=O)N[C@@H](C)C(=O)N[C@@H](CC(N)=O)C(=O)N[C@@H](Cc1ccccc1)C(=O)N[C@H](C(=O)N[C@@H](CC(=O)O)C(=O)N[C@@H](CC(N)=O)C(=O)O)[C@@H](C)O	nt	i	nt	nt	nt	i
CO[C@]12CC(COC(=O)c3cncc(Br)c3)CN(C)[C@@H]1Cc1cn(C)c3cccc2c13 (stereo partly specified)	i	i	i	i	i	i
COc1ccc(Nc2nc(Nc3ccc(OC)cc3)nc(SC3=NCCS3)n2)cc1	i	i	?	i	14µM[quencher]	i
O=[N+]([O-])c1cc(Cl)ccc1NCCNS(=O)(=O)c1ccccc1	i	i	13µM	i	?	i
FC(F)(F)c1ccc(-c2noc(-c3ccccc3)c2I)cc1	i	i	i	i	i	i
Oc1ccc(/C=N/n2cc(-c3ccccc3)[nH]c2=S)cc1	i	i	10µM	i	?	i
CCCC(C)C(=O)Nc1nc(C)c(-c2csc(Nc3ccc(Cl)cc3)n2)s1 (stereo unspecified)	i	i	?	i	16µM[quencher]	i
COc1ccc(C2=Nn3c(nnc3-c3cccc(OC)c3OC)SC2)cc1OC	nt	i	nt	nt	nt	i
C=C1C=CS(=O)(=O)N(Cc2ccccc2)C1	nt	i	nt	nt	nt	i
CSC1=C(C#N)C(c2ccccc2Cl)C2=C(N1)c1ccccc1C2=O (stereo unspecified)	i	i	28µM	?	?	i
CCCC(C)C(=O)Nc1nc(C)c(-c2csc(Nc3ccccc3OC)n2)s1 (stereo unspecified)	i	i	?	?	?	i
CC(=O)Nc1ccc(NS(=O)(=O)c2ccc3[nH]c4c(c3c2)CCCCC4)cc1	nt	i	?	i	16µM[quencher]	i
CCCCOCCCNC(=S)Nc1ccc(S(=O)(=O)N2CCOCC2)cc1	i	i	i	?	i	i
CN1CCN(C2=C(NS(=O)(=O)c3cccs3)C(=O)c3ccccc3C2=O)CC1	i	i	?	i	i	i
Cc1cc(C)c2c(=O)n(CC(=O)NCCCN3CCOCC3)sc2n1	32µM	i	10µM	16µM	i	i
Cc1ccc2nc(-c3ccc(C)o3)c(Nc3ccc4c(c3)OCCO4)n2c1	nt	i	?	i	?	0.0013µM[quencher]
c1ccc(COc2ccc(Nc3ncnc4nc[nH]c34)cc2)cc1	i	i	?	i	14µM[quencher]	i
Cc1nc(NCc2ccccc2)c2nc(-c3ccccc3)n(CCN3CCOCC3)c2n1	i	i	i	i	i	i
CC(=O)Nc1cc(NC(C)=O)cc(-c2nc3ccccc3[nH]2)c1	i	i	i	i	i	i
COc1ccc(NC(=O)c2cc(OCCCN(C)C)nn2Cc2ccccc2)cc1	nt	i	nt	nt	nt	i
O=C(CCS(=O)(=O)c1ccc(Br)s1)Nc1cc(C(F)(F)F)cc(C(F)(F)F)c1	nt	i	i	20µM	?	?
CCOC(=O)CSc1c(-c2ccc(Cl)cc2)[nH]c2ccccc12	i	i	i	?	11µM[quencher]	i
CCOc1ccc(N(C)S(=O)(=O)c2ccc3[nH]cc(C(=O)NCCOC)c(=O)c3c2)cc1	i	i	i	?	?	i
SMILES	RGS12 GoLoco inh	TRb-SRC2 inh	Tau fibril ThT	Tau FP inhib	Tau fluor counter	TexasRed fluor
COC(=O)CN(Cc1ccccc1)S(=O)(=O)c1ccc(OC)c(OC)c1	nt	i	16µM	?	i	i
CC(C)NCc1c(O)c(Br)cc2oc3c(c12)CCCC3	5.6µM	i	i	i	i	i
Cc1ccc(NC(=S)Nc2ccc(C(C)C)cc2)cc1S(=O)(=O)N1CCCCCC1	i	i	i	13µM	7.9µM[quencher]	i
NC(N)=NCCC[C@H](NC(=O)CC1(CC(=O)N2CCN(C3c4ccccc4NC(=O)c4ccccc43)CC2)CCCC1)C(=O)NCCn1c(=O)n(-c2ccccc2)n(-c2ccccc2)c1=O (stereo partly specified)	i	i	?	i	i	i
COc1ccc(Cc2nnc(N=Nc3c(O)[nH]c4ccc(Br)cc34)[nH]c2=O)cc1	i	i	16µM	i	i	i
COc1ccc(CNc2ncnc3c2[nH]c2ccccc23)cc1	i	i	?	i	20µM[quencher]	i

Screens: PubChem, National Center for Advancing Translational Sciences (NCATS)
